From PubChem BioAssay
“And” between values parts separate entries of the source, which are not always exact repeats. Equal values may be shown once. The source made the active and inactive calls. Rule as the data show it, unless noted: active = nuclear beta-catenin stimulation mostly above about 4.2% (no sharp cut-off); inactive = mostly below about 10%.

Experiments:
[1] = stimulators of nuclear beta-catenin in C2C12, primary screen, imaging, WNT3A-conditioned medium, mouse C2C12, NPC library (AID 1117326); details: stronger effect = higher value
[2] = stimulators of insulin release from INS-1E, primary screen, cell-based, 5 mM glucose, NPC library (AID 1117329;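 active = compound raises insulin release from rat beta cells at 5 mM glucose, no numeric limit stated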); details: rat INS-1E insulin secretion, at 10 µM, stronger effect = higher value
[3] = glucagon-like peptide 1 release enhancers, primary assay, NCI-H716 cell line, NPC library (AID 1117341;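 active = compound raises GLP1 secretion from the human gut endocrine cells, with no numeric limit stated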); details: NCI-H716 cells, at 10 µM, stronger effect = higher value
[4] = growth inhibition of GSK3B-pretreated HCT116 cells – cell-based, CellTiter-Glo, 0.2 to 20 µM (AID 1117336;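 active = compounds lowering colon cancer cell viability after pretreatment blocking the GSK3B kinase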); details: HCT116 viability after GSK3B inhibitor, at 20 µM, stronger effect = higher value
[5] = inhibition of endothelial tube formation, primary screen, imaging, VEGF stimulated, CD31 staining, tube area, NPC library (AID 1117340;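 active = compound that reduces growth-factor-driven endothelial tube area in a mixed cell culture, no cutoff stated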); details: VEGF-stimulated ADSC/ECFC co-culture, at 10 µM, stronger effect = higher value
[6] = HCT116 colon cancer cell growth inhibition, primary screen, CellTiter-Glo luminescence, NPC library (AID 1117342;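 active = compounds that lower survival of HCT116 colon cancer cells in the luminescence readout, no numeric limit stated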); details: at 20 µM (top of the series)
[7] = CellTiter-Glo luminescent readout of SW480 viability loss, NPC library primary (AID 1117343;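 active = compounds that lower viability of the colon cancer cells in the luminescence readout, with no numeric limit stated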); details: CellTiter-Glo luminescence; at 20 µM (top of the series) unless noted
[8] = decreased DLD-1 cellular survival, CellTiter-Glo luminescent readout, NPC compound collection, primary HTS (AID 1117346;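 active = compounds that lower survival of DLD-1 colon cancer cells in the luminescence readout, no cutoff given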); details: DLD-1 viability, CellTiter-Glo luminescence; at 20 µM (top of the series)
[9] = liver-stage malaria parasite growth inhibition, primary screen, cell-based, HepG2, luciferase luminescence, HepG2 viability (AID 624349; in the data active = parasite load remaining mostly below about 12%, no sharp cut-off; inactive = mostly above about 10%;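 also: 100% = mean of DMSO negative control wells on the same plate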); details: P. berghei liver stage in HepG2, luciferase luminescence, concentration not given here; parasite load remaining: stronger effect = lower value; viability: measured here: HepG2 viability without parasites
[10] = molecular target: 6-phosphogluconate dehydrogenase, decarboxylating (Homo sapiens) (UniProt P52209); test: 6PGD enzyme inhibitors, primary screen, biochemical, human, recombinant enzyme, NADPH absorbance (AID 1159550;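 active = at least 20% inhibition of 6-phosphogluconate dehydrogenase activity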); details: recombinant 6PGD, NADPH absorbance 341 nm; at 10 µM; stronger effect = higher value
6-phosphogluconate dehydrogenase, decarboxylating (Homo sapiens), sequence (P52209 whole entry, looked up): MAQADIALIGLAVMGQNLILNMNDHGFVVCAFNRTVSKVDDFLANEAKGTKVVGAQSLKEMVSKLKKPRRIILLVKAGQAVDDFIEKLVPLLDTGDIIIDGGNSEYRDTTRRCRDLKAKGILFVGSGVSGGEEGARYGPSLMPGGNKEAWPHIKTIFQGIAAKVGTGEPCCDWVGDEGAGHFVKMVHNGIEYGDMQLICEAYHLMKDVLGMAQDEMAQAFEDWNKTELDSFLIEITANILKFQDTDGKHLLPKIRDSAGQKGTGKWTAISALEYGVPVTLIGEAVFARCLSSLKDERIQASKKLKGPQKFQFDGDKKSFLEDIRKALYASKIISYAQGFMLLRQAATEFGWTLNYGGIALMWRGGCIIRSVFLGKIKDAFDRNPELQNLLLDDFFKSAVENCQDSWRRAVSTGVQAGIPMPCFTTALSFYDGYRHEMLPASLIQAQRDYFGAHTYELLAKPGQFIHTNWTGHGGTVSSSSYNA

[11] = sensitizers of A549 cells to miR-34 induction, primary screen, imaging, A549 dox-inducible miR-34, nuclei and caspase counts (AID 1347080;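 active = compounds whose cell count with miR-34 switched on is under 0.7 times the count with it off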); details: A549 miR-34 inducible, Hoechst nuclei count, 48 h
[12] = molecular target: NAD(+) hydrolase SARM1 (Homo sapiens) (UniProt Q6SZW1); test: SARM1 TIR NADase inhibitors, cell lysate, NAD-Glo luminescence (AID 1508614;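 active = compound whose remaining NAD level is above about 45 nM, limit read from the data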;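 also: higher remaining NAD means stronger inhibition of SARM1 NADase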); details: SAM-TIR HEK293T lysate NADase, at 1 µM, stronger effect = higher value
NAD(+) hydrolase SARM1 (Homo sapiens), sequence (Q6SZW1 whole entry, looked up): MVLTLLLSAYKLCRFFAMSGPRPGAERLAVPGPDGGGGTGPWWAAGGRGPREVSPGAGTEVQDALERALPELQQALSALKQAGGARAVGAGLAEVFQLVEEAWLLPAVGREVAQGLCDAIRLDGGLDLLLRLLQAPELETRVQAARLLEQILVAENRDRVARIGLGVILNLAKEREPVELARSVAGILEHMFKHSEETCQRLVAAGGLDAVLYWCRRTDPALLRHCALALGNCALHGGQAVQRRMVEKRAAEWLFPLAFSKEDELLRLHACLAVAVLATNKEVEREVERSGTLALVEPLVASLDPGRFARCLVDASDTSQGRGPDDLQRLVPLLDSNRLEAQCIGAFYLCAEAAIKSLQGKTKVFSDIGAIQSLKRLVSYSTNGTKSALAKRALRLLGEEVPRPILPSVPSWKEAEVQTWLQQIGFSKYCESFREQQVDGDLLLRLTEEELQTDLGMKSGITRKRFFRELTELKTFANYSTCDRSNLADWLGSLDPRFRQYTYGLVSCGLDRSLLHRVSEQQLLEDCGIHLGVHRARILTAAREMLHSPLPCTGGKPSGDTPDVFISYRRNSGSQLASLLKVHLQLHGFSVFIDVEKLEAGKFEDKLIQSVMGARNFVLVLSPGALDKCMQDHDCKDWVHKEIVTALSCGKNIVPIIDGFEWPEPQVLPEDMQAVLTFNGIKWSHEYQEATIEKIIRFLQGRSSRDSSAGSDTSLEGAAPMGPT

[13] = survival rescue of mitochondrial mutant cells in low glucose, primary screen, MELAS cybrids, Rieske KO mouse fibroblasts, CellTiter-Glo (AID 1508586;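 active = mean z-score across replicates of 1.96 or higher in either the MELAS or the Rieske mutant cell line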;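 also: z relative to plate mean and SD of compound and empty wells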)
[14] = viability rescue of complex I mutant cybrids, primary screen, cell-based, galactose medium, ATP luminescence (AID 1645843;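 active = z-score of at least 1.8 in each of two replicates, scored against plate mean and spread of sample wells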;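 also: positive z means more ATP and so rescue of galactose-driven cybrid death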); details: complex I mutant cybrid cells, 72 h, stronger effect = higher value
[15] = molecular target: Mitogen-activated protein kinase 7 (Homo sapiens) (UniProt Q13164); test: ERK5 transactivation activators in reporter cells, primary screen, cell-based, HTS (AID 1508626;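 active = luciferase signal above three times the same-plate solvent-only control wells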;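 also: luciferase driven by Gal4-ERK5 fusion binding five Gal4 sites before minimal TATA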); details: HeLa Gal4-ERK5 transactivation, 18 h, at 5 µM, stronger effect = higher value
Mitogen-activated protein kinase 7 (Homo sapiens), sequence (Q13164 whole entry, looked up, the tested form may be a part): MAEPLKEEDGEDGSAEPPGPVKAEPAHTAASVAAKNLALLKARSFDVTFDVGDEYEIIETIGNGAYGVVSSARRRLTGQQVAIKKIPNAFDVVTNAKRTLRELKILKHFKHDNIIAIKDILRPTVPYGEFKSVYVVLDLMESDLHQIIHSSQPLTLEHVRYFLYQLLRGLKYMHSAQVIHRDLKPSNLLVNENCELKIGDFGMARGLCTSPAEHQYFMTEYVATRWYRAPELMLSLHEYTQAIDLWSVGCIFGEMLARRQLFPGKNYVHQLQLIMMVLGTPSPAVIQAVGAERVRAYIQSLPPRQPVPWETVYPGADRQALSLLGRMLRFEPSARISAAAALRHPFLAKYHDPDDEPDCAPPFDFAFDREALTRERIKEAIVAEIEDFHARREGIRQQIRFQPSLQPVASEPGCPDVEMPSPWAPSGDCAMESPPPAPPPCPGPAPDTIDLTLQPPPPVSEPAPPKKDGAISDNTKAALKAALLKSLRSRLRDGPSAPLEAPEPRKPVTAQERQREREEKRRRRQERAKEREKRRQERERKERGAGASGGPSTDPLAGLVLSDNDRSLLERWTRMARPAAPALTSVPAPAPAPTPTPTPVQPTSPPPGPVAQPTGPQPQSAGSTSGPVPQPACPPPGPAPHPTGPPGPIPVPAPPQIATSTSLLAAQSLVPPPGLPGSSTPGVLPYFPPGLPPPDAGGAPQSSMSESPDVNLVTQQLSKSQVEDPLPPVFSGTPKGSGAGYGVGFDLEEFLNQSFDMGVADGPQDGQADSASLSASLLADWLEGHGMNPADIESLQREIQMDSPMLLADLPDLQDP

[16] = hESC survival regulators, cell-based (AID 493140; call rule not given here;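 also: cells exposed to compounds for four days before counting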); details: human embryonic stem cell survival screen; stronger effect = higher value
[17] = stronger effect = lower value, cell number ratio, induced over uninduced
[18] = measured here: relative caspase fold change +Dox/-Dox
[19] = measured here: total cells with miR-34 induction, stronger effect = lower value
[20] = measured here: total cells without miR-34 induction
[21] = MELAS cybrid survival, CellTiter-Glo 48 h, stronger effect = higher value
[22] = Rieske KO mouse fibroblast survival, CellTiter-Glo 72 h

## CCCCCCOC(=O)c1cccnc1
[1]; at 10 µM
  nuclear beta-catenin stimulation: 5.7% (inactive)
[1]; stimulation, at 2 µM
  nuclear beta-catenin stimulation: 1.5%
[2]
  insulin secretion stimulation: -1.25% (inactive)
[3]
  GLP1 secretion stimulation: -0.9% (inactive)

## FC(F)(F)C(F)(F)C(F)(F)C(F)(F)C(F)(F)C(F)(F)C(F)(F)C(F)(F)Br
[1]; at 10 µM
  nuclear beta-catenin stimulation: -0.6% (inactive)
[1]; stimulation, at 2 µM
  nuclear beta-catenin stimulation: 11.4%
[4]
  viability decrease: 8.2% (inactive)
[5]
  tube area decrease: -4.5% (inactive)
[6]
  inhibition of viability: 12.1% (inactive)
[7]
  viability decrease (inhibition): -4.8% (inactive)
[8]
  viability decrease (inhibition): 7.2% (inactive)

## Cc1cccc(C)c1NC(=O)CC12CCCN1CCC2
[1]; at 10 µM
  nuclear beta-catenin stimulation: 4.2% (inactive)
[1]; stimulation, at 2 µM
  nuclear beta-catenin stimulation: 1.3%
[2]
  insulin secretion stimulation: 0.3% (inactive)
[3]
  GLP1 secretion stimulation: 5% (inactive)

## CCCCN1CCCC1C(=O)Nc1c(C)cc(C)cc1C (configuration not stated)
[1]; at 10 µM
  nuclear beta-catenin stimulation: 1% (inactive)
[1]; stimulation, at 2 µM
  nuclear beta-catenin stimulation: -0.4%
[2]
  insulin secretion stimulation: 0% (inactive)
[3]
  GLP1 secretion stimulation: -3.8% (inactive)

## CCC(C(=O)OCCOCCN(CC)CC)c1ccccc1 (configuration not stated)
[1]; at 10 µM
  nuclear beta-catenin stimulation: 1.3% (inactive)
[1]; stimulation, at 2 µM
  nuclear beta-catenin stimulation: -2.5%
[2]
  insulin secretion stimulation: 5.45% (inactive)
[3]
  GLP1 secretion stimulation: 7.5% (inactive)

## Cc1c(C)c2c(c(C)c1O)CC[C@@](C)(CCC[C@H](C)CCC[C@H](C)CCCC(C)C)O2
[9]
  parasite load remaining: 72.9% (inactive)
  viability: 100%
[1]; at 10 µM
  nuclear beta-catenin stimulation: 0.1% (inactive)
[1]; stimulation, at 2 µM
  nuclear beta-catenin stimulation: 0.4%
[2]
  insulin secretion stimulation: 1% (inactive)
[3]
  GLP1 secretion stimulation: 4.7% (inactive)
[10]
  inhibition: -20.7% (inactive)
[11]; [17]
  fold change: 0.864 (inactive)
[11]; [18]
  fold change: 1.16
[11]; [19]
  cell count: 7550
[11]; [20]
  cell count: 8740
[12]
  remaining NAD: 10 nM (inactive)

## Cc1cc(OI)c(C(C)C)cc1-c1cc(C(C)C)c(OI)cc1C
[1]; at 10 µM
  nuclear beta-catenin stimulation: 0% (inactive)
[1]; stimulation, at 2 µM
  nuclear beta-catenin stimulation: 5.1%
[4]
  viability decrease: 13.9% (inactive)
[5]
  tube area decrease: 4.7% (inactive)
[6]
  inhibition of viability: -41.6% (inactive)
[7]
  viability decrease (inhibition): 10.4% (inactive)
[8]
  viability decrease (inhibition): 18.8% (inactive)

## Cc1c(N)cccc1C(F)(F)F
[1]; at 10 µM
  nuclear beta-catenin stimulation: 0.9% (inactive)
[1]; stimulation, at 2 µM
  nuclear beta-catenin stimulation: 5.4%
[4]
  viability decrease: 2.8% (inactive)
[5]
  tube area decrease: 5.6% (inactive)
[6]
  inhibition of viability: 11.2% (inactive)
[7]
  viability decrease (inhibition): 1.3% (inactive)
[8]
  viability decrease (inhibition): 6.9% (inactive)

## COc1ccc(/C=N/NC(=O)c2ccncc2)cc1OC
[1]; at 10 µM
  nuclear beta-catenin stimulation: 3.6% (inactive)
[1]; stimulation, at 2 µM
  nuclear beta-catenin stimulation: 8%
[4]
  viability decrease: 2.5% (inactive)
[5]
  tube area decrease: 12.2% (inactive)
[6]
  inhibition of viability: 11.9% (inactive)
[7]
  viability decrease (inhibition): -1% (inactive)
[8]
  viability decrease (inhibition): -0.1% (inactive)

## C[C@H](O)CN(C)C
[1]; at 10 µM
  nuclear beta-catenin stimulation: -0.1% (inactive)
[1]; stimulation, at 2 µM
  nuclear beta-catenin stimulation: 1.5%
[2]
  insulin secretion stimulation: 0.35% (inactive)
[3]
  GLP1 secretion stimulation: -2.5% (inactive)

## O=C(NC1CCN(CCc2c[nH]c3ccccc23)CC1)c1ccccc1
[1]; at 10 µM
  nuclear beta-catenin stimulation: 1% (inactive)
[1]; stimulation, at 2 µM
  nuclear beta-catenin stimulation: 2%
[2]
  insulin secretion stimulation: 1.25% (inactive)
[3]
  GLP1 secretion stimulation: -4.5% (inactive)

## NC(=O)C1(N2CCCCC2)CCN(CCCN2c3ccccc3CCc3ccc(Cl)cc32)CC1
[1]; at 10 µM
  nuclear beta-catenin stimulation: 1.5% (inactive)
[1]; stimulation, at 2 µM
  nuclear beta-catenin stimulation: 12.3%
[4]
  viability decrease: 99.5% (active)
[5]
  tube area decrease: 109% (active)
[6]
  inhibition of viability: 99.4% (active)
[7]
  viability decrease (inhibition): 102% (active)
[8]
  viability decrease (inhibition): 102% (active)

## Cc1cc(O)c2c(O)c3c(O)cccc3cc2c1
[1]; at 10 µM
  nuclear beta-catenin stimulation: 6.3% (inactive)
[1]; stimulation, at 2 µM
  nuclear beta-catenin stimulation: 4.6%
[4]
  viability decrease: 97% (active)
[5]
  tube area decrease: 67.8% (active)
[6]
  inhibition of viability: 90.6% (active)
[7]
  viability decrease (inhibition): 95.1% (active)
[8]
  viability decrease (inhibition): 95.3% (active)

## NC1=NCC2c3ccccc3Cc3ccccc3N12 (configuration not stated)
[1]; at 10 µM
  nuclear beta-catenin stimulation: -0.3% (inactive)
[1]; stimulation, at 2 µM
  nuclear beta-catenin stimulation: -1%
[2]
  insulin secretion stimulation: 12.5% (inactive)
[3]
  GLP1 secretion stimulation: 4.4% (inactive)
[11]; [17]
  fold change: 0.943 (inactive) and 0.763 (inactive)
[11]; [18]
  fold change: 0.904 and 1
[11]; [19]
  cell count: 9270 and 7910
[11]; [20]
  cell count: 9840 and 10400
[13]; [21]
  z-score: -0.3 (inactive)
[13]; [22]
  z-score: -0.211
[14]
  z-score: -0.265 (inactive)

## CCOC(=O)[C@H](CCc1ccccc1)N[C@@H](C)C(=O)N1C(=O)N(C)C[C@H]1C(=O)O
[1]; at 10 µM
  nuclear beta-catenin stimulation: 0% (inactive)
[1]; stimulation, at 2 µM
  nuclear beta-catenin stimulation: -1.6%
[2]
  insulin secretion stimulation: 0% (inactive)
[3]
  GLP1 secretion stimulation: 2% (inactive)

## CNS(=O)(=O)CCc1ccc2[nH]cc(C3CCN(C)CC3)c2c1
[1]; at 10 µM
  nuclear beta-catenin stimulation: 0.7% (inactive)
[1]; stimulation, at 2 µM
  nuclear beta-catenin stimulation: 0.4%
[2]
  insulin secretion stimulation: 0.5% (inactive)
[3]
  GLP1 secretion stimulation: -4.5% (inactive)
[11]; [17]
  fold change: 1.03 (inactive) and 0.889 (inactive)
[11]; [18]
  fold change: 0.856 and 0.863
[11]; [19]
  cell count: 10300 and 7800
[11]; [20]
  cell count: 9960 and 8780
[13]; [21]
  z-score: -0.419 (inactive)
[13]; [22]
  z-score: 0.51
[14]
  z-score: -0.035 (inactive)

## CC(C)(CO)[C@@H](O)C(=O)NCCC(=O)NCCSSCCNC(=O)CCNC(=O)[C@H](O)C(C)(C)CO
[1]; at 10 µM
  nuclear beta-catenin stimulation: 0% (inactive)
[1]; stimulation, at 2 µM
  nuclear beta-catenin stimulation: -1.3%
[2]
  insulin secretion stimulation: 0.15% (inactive)
[3]
  GLP1 secretion stimulation: 2% (inactive)
[12]
  remaining NAD: 10 nM (inactive)
[15]
  luciferase signal: 160 AU (active)

## CC(=O)NC(=O)c1ccccc1O
[1]; at 10 µM
  nuclear beta-catenin stimulation: 4.6% (inactive)
[1]; stimulation, at 2 µM
  nuclear beta-catenin stimulation: 0.9%
[2]
  insulin secretion stimulation: -0.5% (inactive)
[3]
  GLP1 secretion stimulation: -0.9% (inactive)

## COC(=O)CCCCC(CCSS/C(CCO)=C(\C)N(C=O)Cc1cnc(C)nc1N)SC(C)=O (configuration not stated)
[1]; at 10 µM
  nuclear beta-catenin stimulation: 1% (inactive)
[1]; stimulation, at 2 µM
  nuclear beta-catenin stimulation: -1%
[2]
  insulin secretion stimulation: 0.75% (inactive)
[3]
  GLP1 secretion stimulation: 0.4% (inactive)

## Cc1cccc(Nc2cc(Cl)nc(SCC(=O)O)n2)c1C
[16]
  survival: 88 (inactive)
[1]; at 10 µM
  nuclear beta-catenin stimulation: -0.3% (inactive)
[1]; stimulation, at 2 µM
  nuclear beta-catenin stimulation: 0.2%
[2]
  insulin secretion stimulation: -0.2% (inactive)
[3]
  GLP1 secretion stimulation: -3.8% (inactive)
[13]; [21]
  z-score: -0.392 (inactive)
[13]; [22]
  z-score: -0.362
[14]
  z-score: 0.215 (inactive)

## CCc1cccc(N(C)C(N)=Nc2cccc3ccccc23)c1
[1]; at 10 µM
  nuclear beta-catenin stimulation: -1.6% (inactive)
[1]; stimulation, at 2 µM
  nuclear beta-catenin stimulation: -1.7%
[2]
  insulin secretion stimulation: 60.2% (active)
[3]
  GLP1 secretion stimulation: 1.6% (inactive)
[11]; [17]
  fold change: 1.03 (inactive)
[11]; [18]
  fold change: 1.33
[11]; [19]
  cell count: 7210
[11]; [20]
  cell count: 6970
[14]
  z-score: -1.44 (inactive)

## O=C(CCCN1CCC(O)(c2cccc(C(F)(F)F)c2)CC1)c1ccc(F)cc1
[9]
  parasite load remaining: 27% (inactive)
  viability: 66%
[1]; at 10 µM
  nuclear beta-catenin stimulation: 14.8% (inactive)
[1]; stimulation, at 2 µM
  nuclear beta-catenin stimulation: -1.1%
[2]
  insulin secretion stimulation: -0.35% (inactive)
[3]
  GLP1 secretion stimulation: 5.6% (inactive)
[11]; [17]
  fold change: 1.01 (inactive) and 0.873 (inactive)
[11]; [18]
  fold change: 0.77 and 1.63
[11]; [19]
  cell count: 10300 and 9050
[11]; [20]
  cell count: 10200 and 10400
[13]; [21]
  z-score: -0.508 (inactive)
[13]; [22]
  z-score: -1.07
[14]
  z-score: -1 (inactive) and -0.885 (inactive)

## O=C(OCc1ccccc1)c1cccnc1
[1]; at 10 µM
  nuclear beta-catenin stimulation: -0.5% (inactive)
[1]; stimulation, at 2 µM
  nuclear beta-catenin stimulation: -2.3%
[2]
  insulin secretion stimulation: 0.3% (inactive)
[3]
  GLP1 secretion stimulation: -1.9% (inactive)
